# Whole data set: some 2,900 compounds, median “NF-kB SEAP reporter activity, fold change vs agonist alone” near 0.99, cut for the highest 2% near 2.6. What follows is part of a selection rich in the highest values, with near analogues and random picks from the rest.
# Legend:
# [1] = system: RAW-Dual; assay: NF-kB SEAP reporter activity, fold change vs agonist alone; higher = enhanced NF-kB activity; settings: library stock concentration (final ~1000-fold dilution): 10 mM
# Method in brief: (§1)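 Library stock was pin-tooled at 50 nL into 384-well plates of RAW-Dual macrophages (50,000 cells/well, DMEM), followed 1 h later by a PRR agonist, and the cells were kept at 37 °C, 5% CO2. Supernatant collected after 20 hours was read for IRF by QuantiLuc luminescence and for NF-κB by QuantiBlue absorbance at 620 nm. Reporter activity is fold change over agonist-alone wells, and a well counted as cytotoxic when its IncuCyte confluency was below 70% of agonist controls in both mask sets.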
# [2] = system: RAW-Dual; assay: NF-kB SEAP reporter activity, fold change vs agonist alone; cytotoxicity flag (confluency mask): not cytotoxic; higher = enhanced NF-kB activity
# Method in brief: as §1
# [3] = system: RAW-Dual; assay: NF-kB SEAP reporter activity, fold change vs agonist alone; cytotoxicity flag (confluency mask): cytotoxic (confluency <70% of control); higher = enhanced NF-kB activity
# Method in brief: as §1
# [4] = cytotoxicity flag (confluency mask): not cytotoxic, agonist: Imiquimod (TLR7) […]
# [5] = cytotoxicity flag (confluency mask): not cytotoxic, agonist: MPLA (TLR4) […]
# [6] = agonist: ODN 1826 (TLR9) 0.5 ug/mL
# [7] = agonist: Pam2CSK4 (TLR2/6) 0.1 ug/mL
# [8] = agonist: Pam3CSK4 (TLR2/1) 0.1 ug/mL
# [9] = cytotoxicity flag (confluency mask): cytotoxic (confluency <70% of control), agonist: Imiquimod (TLR7) […]
# [10] = cytotoxicity flag (confluency mask): cytotoxic (confluency <70% of control), agonist: MPLA (TLR4) […]
structure (smiles),measurement,setting,value
OCCn1cc(-c2ccc3c(c2)CC/C3=N\O)c(-c2ccncc2)n1,NF-kB SEAP reporter activity,[1]; [4],1.65
same,NF-kB SEAP reporter activity,[1]; [5],1.57
COc1ccc(CCNCC(O)COc2cccc(C)c2)cc1OC.Cl (stereo not drawn),NF-kB SEAP reporter activity,[1]; [5],1.06
COc1ccccc1N1CCN(CC(O)COc2cccc3ccccc23)CC1.Cl.Cl (stereo not drawn) (library stock concentration (final ~1000-fold dilution): 10 mM),NF-kB SEAP reporter activity,[2]; agonist: LPS (TLR4) 0.1 ug/mL,0.815
same,NF-kB SEAP reporter activity,[2]; [6],0.929
same,NF-kB SEAP reporter activity,[2]; [7],0.819
same,NF-kB SEAP reporter activity,[2]; [8],0.805
O=C(NO)c1ccc(CC(=O)N(CCO)c2ccccc2)cc1,NF-kB SEAP reporter activity,[1]; [4],1.15
same,NF-kB SEAP reporter activity,[1]; [5],1.79
COc1ccccc1N1CCN(CC(O)COc2cccc3ccccc23)CC1.Cl.Cl (stereo not drawn),NF-kB SEAP reporter activity,[1]; [4],1.01
same,NF-kB SEAP reporter activity,[1]; [5],0.766
COc1cc(C(=O)N(CCCc2ccccc2)Cc2ccc(CC(=O)O)cc2)cc(OC)c1C (library stock concentration (final ~1000-fold dilution): 10 mM),NF-kB SEAP reporter activity,[2]; agonist: LPS (TLR4) 0.1 ug/mL,1.19
same,NF-kB SEAP reporter activity,[2]; [6],0.976
same,NF-kB SEAP reporter activity,[2]; [7],0.823
same,NF-kB SEAP reporter activity,[2]; [8],0.908
COc1cc(C(=O)N(CCCc2ccccc2)Cc2ccc(CC(=O)O)cc2)cc(OC)c1C,NF-kB SEAP reporter activity,[1]; [4],1.1
same,NF-kB SEAP reporter activity,[1]; [5],1.11
CCCCN(Cc1ccc(C(=O)NO)cc1)C(=O)Nc1ccccc1,NF-kB SEAP reporter activity,[1]; [4],1.52
same,NF-kB SEAP reporter activity,[1]; [5],2.9
COc1ccc(CCNCC(O)COc2cccc(C)c2)cc1OC.Cl (stereo not drawn) (library stock concentration (final ~1000-fold dilution): 10 mM),NF-kB SEAP reporter activity,[2]; agonist: LPS (TLR4) 0.1 ug/mL,1.02
same,NF-kB SEAP reporter activity,[2]; [6],0.846
same,NF-kB SEAP reporter activity,[2]; [7],0.999
same,NF-kB SEAP reporter activity,[2]; [8],1.08
CS(=O)(=O)c1ccc(Oc2cc(F)cc(C#N)c2)c2c1C(O)C(F)(F)C2 (stereo not drawn) (library stock concentration (final ~1000-fold dilution): 10 mM),NF-kB SEAP reporter activity,[2]; agonist: LPS (TLR4) 0.1 ug/mL,1.07
same,NF-kB SEAP reporter activity,[2]; [6],1.35
same,NF-kB SEAP reporter activity,[2]; [7],1.01
same,NF-kB SEAP reporter activity,[2]; [8],1.2
CCCCN(Cc1ccc(C(=O)NO)cc1)C(=O)Nc1ccccc1 (library stock concentration (final ~1000-fold dilution): 10 mM),NF-kB SEAP reporter activity,[2]; agonist: LPS (TLR4) 0.1 ug/mL,6.63
same,NF-kB SEAP reporter activity,[2]; [6],2.5
same,NF-kB SEAP reporter activity,[2]; [7],1.18
same,NF-kB SEAP reporter activity,[2]; [8],1.73
CS(=O)(=O)c1ccc(Oc2cc(F)cc(C#N)c2)c2c1C(O)C(F)(F)C2 (stereo not drawn),NF-kB SEAP reporter activity,[1]; [4],1.03
same,NF-kB SEAP reporter activity,[1]; [5],1.16
O=C(NO)c1ccc(CC(=O)N(CCO)c2ccccc2)cc1 (library stock concentration (final ~1000-fold dilution): 10 mM),NF-kB SEAP reporter activity,[2]; agonist: LPS (TLR4) 0.1 ug/mL,1.94
same,NF-kB SEAP reporter activity,[2]; [6],1.74
same,NF-kB SEAP reporter activity,[2]; [7],0.801
same,NF-kB SEAP reporter activity,[2]; [8],1.21
CC(C)CNc1ccnc(NCc2csc(-c3ccccc3)n2)n1.Cl (library stock concentration (final ~1000-fold dilution): 10 mM),NF-kB SEAP reporter activity,[3]; agonist: LPS (TLR4) 0.1 ug/mL,1.62
same,NF-kB SEAP reporter activity,[3]; [6],0.221
same,NF-kB SEAP reporter activity,[3]; [7],0.625
same,NF-kB SEAP reporter activity,[3]; [8],0.446
CC(C)CNc1ccnc(NCc2csc(-c3ccccc3)n2)n1.Cl,NF-kB SEAP reporter activity,[1]; [9],1.85
same,NF-kB SEAP reporter activity,[1]; [10],1.47
Nc1ccn(C2OC(CO)C(O)C2(F)F)c(=O)n1 (stereo not drawn) (library stock concentration (final ~1000-fold dilution): 10 mM),NF-kB SEAP reporter activity,[3]; agonist: LPS (TLR4) 0.1 ug/mL,0.91
same,NF-kB SEAP reporter activity,[3]; [6],1.88
same,NF-kB SEAP reporter activity,[3]; [7],1.18
same,NF-kB SEAP reporter activity,[3]; [8],1.05
Nc1ccn(C2OC(CO)C(O)C2(F)F)c(=O)n1 (stereo not drawn),NF-kB SEAP reporter activity,[1]; [9],2.14
same,NF-kB SEAP reporter activity,[1]; [10],1.35
CCCCCCOC(=O)c1cc(O)c(=O)c2c(O)c(O)c(OC)cc2c1,NF-kB SEAP reporter activity,[1]; [4],1.2
same,NF-kB SEAP reporter activity,[1]; [5],0.857
CCCCCCOC(=O)c1cc(O)c(=O)c2c(O)c(O)c(OC)cc2c1 (library stock concentration (final ~1000-fold dilution): 10 mM),NF-kB SEAP reporter activity,[2]; agonist: LPS (TLR4) 0.1 ug/mL,0.614
same,NF-kB SEAP reporter activity,[2]; [6],0.459
same,NF-kB SEAP reporter activity,[2]; [7],0.599
same,NF-kB SEAP reporter activity,[2]; [8],0.895
NC(=O)c1cccc2nc(-c3ccc(C4CCCN4)cc3F)[nH]c12 (stereo not drawn) (library stock concentration (final ~1000-fold dilution): 10 mM),NF-kB SEAP reporter activity,[2]; agonist: LPS (TLR4) 0.1 ug/mL,0.553
same,NF-kB SEAP reporter activity,[2]; [6],0.198
same,NF-kB SEAP reporter activity,[2]; [7],1.03
same,NF-kB SEAP reporter activity,[2]; [8],1
NC(=O)c1cccc2nc(-c3ccc(C4CCCN4)cc3F)[nH]c12 (stereo not drawn),NF-kB SEAP reporter activity,[1]; [4],1.14
same,NF-kB SEAP reporter activity,[1]; [5],0.748
COC(=O)CC(O)(CCCC(C)(C)O)C(=O)OC1C(OC)=CC23CCCN2CCc2cc4c(cc2C13)OCO4 (stereo not drawn),NF-kB SEAP reporter activity,[1]; [9],0.141
same,NF-kB SEAP reporter activity,[1]; [10],0.255
COC(=O)CC(O)(CCCC(C)(C)O)C(=O)OC1C(OC)=CC23CCCN2CCc2cc4c(cc2C13)OCO4 (stereo not drawn) (library stock concentration (final ~1000-fold dilution): 10 mM),NF-kB SEAP reporter activity,[3]; agonist: LPS (TLR4) 0.1 ug/mL,0.397
same,NF-kB SEAP reporter activity,[3]; [6],0.169
same,NF-kB SEAP reporter activity,[3]; [7],0.0771
same,NF-kB SEAP reporter activity,[3]; [8],0.133
Cc1ccc(C(=O)N(CCCN)C(c2oc3cc(Cl)ccc3c(=O)c2Cc2ccccc2)C(C)C)cc1.Cl (stereo not drawn),NF-kB SEAP reporter activity,[1]; [4],0.905
same,NF-kB SEAP reporter activity,[1]; [5],1.03
Cc1ccc(C(=O)N(CCCN)C(c2oc3cc(Cl)ccc3c(=O)c2Cc2ccccc2)C(C)C)cc1.Cl (stereo not drawn) (library stock concentration (final ~1000-fold dilution): 10 mM),NF-kB SEAP reporter activity,[2]; agonist: LPS (TLR4) 0.1 ug/mL,0.189
same,NF-kB SEAP reporter activity,[2]; [6],0.953
same,NF-kB SEAP reporter activity,[2]; [7],0.344
same,NF-kB SEAP reporter activity,[2]; [8],0.73

# From the supplement of paper PMC10037445
